PubChem BioAssay (NCATS)
Records with an inconclusive call do not appear. The source made the active and inactive calls. Calls follow the shape of the dose curve; as a rule, active = well fitted inhibition curve with a large enough effect; inconclusive = small, poorly fitted or top-dose-only effect; inactive = flat fitted curve, though single readings scatter.

Tests used:
Test in all cases: qHTS profiling for inhibitors of Plasmodium falciparum proliferation (AID 504749); also: nearly all actives have a fitted effect of over 60% in size
Settings in all cases: P. falciparum in erythrocytes, SYBR Green DNA, 72 h; series mostly up to 28.7 µM
[1] = test system: ATS95
In short: (§1)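 Fluorescence of SYBR Green-bound parasite DNA, read at 485/535 nm, served as the growth measure. Infected erythrocytes were cultured with compound 72 h; artemisinin (0.29 uM) and DMSO wells defined the normalization range.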

[2] = test system: C2A
In short: as §1

[3] = test system: CP211
In short: as §1

[4] = test system: CP217
In short: as §1

[5] = test system: CP238
In short: as §1

[6] = test system: CP250
In short: as §1

[7] = test system: CP252
In short: as §1

[8] = test system: CP256
In short: as §1

[9] = test system: CP265
In short: as §1

[10] = test system: CP268
In short: as §1

[11] = test system: CP269
In short: as §1

[12] = test system: CP305
In short: as §1

[13] = test system: CP329
In short: as §1

[14] = test system: CP335
In short: as §1

[15] = test system: DIV30
In short: as §1

[16] = test system: ECU
In short: as §1

[17] = test system: P93_24
In short: as §1

[18] = test system: PAD
In short: as §1

[19] = test system: PC26
In short: as §1

[20] = test system: SC27B
In short: as §1

Measured: Potency

C[C@@H](C(=O)O)c1ccc(-c2ccccc2)c(F)c1
inactive: all assays above
